Compound activity deposited in PubChem by National Center for Advancing Translational Sciences (NCATS).
Nrf2 inh: inhibitors of Nrf2 signaling; Potency, µM (doses to about 46 µM), for inactives: at the top dose activity change, negative = inhibition, most hits filed as inhibitors; A549 ARE-Fluc reporter, luciferase luminescence, 18-24 h; actives 2.1% (n = 360,000); also: % is scaled to controls: 0 for no effect and ±100 for the full control effect; nearly all actives have a fitted effect of over 60% in size
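Cells were seeded and rested 2 h, then exposed to compounds for 18-24 h. CellTiter-Fluor was read first as a viability measure. BugLite was added 15 min before the final luminescent read of ARE-luciferase activity in A549 cells.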
TGFb SMAD3 inh: blocks TGF-b signaling. AID 588855. actives 1.2% (n = 410,000). HepG2 CAGA-GFP TGF-b/SMAD3 reporter, GFP fluorescence, 18 h; TGF-beta stimulated, 500 pg/mL final. Potency, µM (top dose mostly 46.1 µM), for inactives: top-dose activity, negative = inhibition, actives largely listed as inhibitors; also: % is scaled to controls: 0 for no effect and ±100 for the full control effect; nearly all actives have a fitted effect of over 65% in size
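HEPG2 CAGA-GFP cells (1000/well, DMEM with 1% FBS) were pre-incubated 2 h at 37 degrees C, given compound by pin tool, then stimulated with TGF-beta at 500 pg/mL final for 18 h before per-cell GFP fluorescence imaging.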
S2 tox: reduces viability in counter-screen for ATXN expression inhibitors. Potency, µM (series often up to 56.7 µM), most hits filed as cytotoxic. AID 651635. S2 cells (HEK-293 line with an ATXN2-luciferase reporter) viability, CellTiter-Fluor protease fluorescence, 24 h. actives 0.49% (n = 400,000); also: nearly all actives have a fitted effect of over 40% in size
ATXN2 expr inh: ATXN2 expression inhibition; HEK-293 ATXN2-luciferase reporter, luminescence, 24 h; Potency, µM (top dose mostly 57 µM), for inactives: at the top dose activity change, negative = inhibition, hits mostly inhibitors; actives 0.72% (n = 360,000); AID 1745845; also: % is scaled to controls: 0 for no effect and ±100 for the full control effect; nearly all actives have a fitted effect of over 55% in size
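qHTS (up to 57 uM final) was run with 24 h compound exposure of reporter cells at 37 °C. Each well was multiplexed: SteadyGlo luminescence measured ATXN2-luciferase expression after a fluorogenic Gly-Phe-AFC viability readout (25 uM final).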
HepG2 tox: HepG2 cytotoxicity, counter-screen for TGF-b inhibitors; HepG2 CAGA-GFP viability, ATP luminescence, 18 h; Potency, µM (highest dose often 46.1 µM), inactives show top-dose activity change, negative = cytotoxicity, actives largely listed as cytotoxic; actives 0.76% (n = 410,000); AID 588856
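HepG2 CAGA-GFP cells (1000/well, DMEM with 1% FBS) received compound, then TGF-beta at 500 pg/mL final, and were incubated 18 hours at 37 degrees C. Viability was read by CellTiter-Glo luminescence. Media-only wells were set as complete cell-killing and DMSO as no toxicity.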
A549 viability: A549 cytotoxicity, counter-screen for Nrf2 inhibitors; AID 504648; Potency, µM (doses to about 46 µM), inactives show top-dose activity change, negative = cytotoxicity, actives largely listed as inhibitors; actives 0.16% (n = 390,000); A549 ARE-Fluc cells, CellTiter-Fluor viability, 18-24 h; also: % is scaled to controls: 0 for no effect and ±100 for the full control effect
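A549 ARE_Fluc cells in 5% FBS OPTI-MEM were exposed to compounds in concentration-response for 18-24 h at 37 deg C. Viability was read by CellTiter-Fluor fluorescence (Ex 405/Em 525) after 30 min, before the luciferase read.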
* hit, by the source's call; i = inactive; ? = inconclusive; · = no result given. This is a sample that favours compounds with a hit; in the whole collection about 3.8% have one here. Calls follow the shape of the dose curve; as a rule, active = well fitted curve in the direction sought with a large enough effect; inconclusive = small, poorly fitted or top-dose-only effect, or another doubt; inactive = no such curve, though single readings can be large; an effect the other way counts as inactive or inconclusive. Potency is read from the fitted curve at half-maximal effect.

SMILES	Nrf2 inh	TGFb SMAD3 inh	S2 tox	ATXN2 expr inh	HepG2 tox	A549 viability
Cc1ccc(NC(=O)c2cnc3cc(C)ccn3c2=O)c(C)c1	?	5%	i	47%	8%	-18%
N#C/C(=N\Nc1cccc(C(F)(F)F)c1)C(=O)c1csc(-c2cccnc2)n1	?	?	25µM*	?	-26%	?
CSc1cc(C)c(OCC(=O)Nc2ccc(NC(C)=O)cc2)c(C)c1	-4%	-10%	i	·	0.2µM*	5%
COc1ccc2oc(C(=O)NCCc3ccccc3)c(C)c2c1	?	-1%	i	4.5µM*	-9%	1%
Cc1cc(/C=C2/SC(=S)N(c3cccc(C(F)(F)F)c3)C2=O)c(C)n1-c1cccnc1	5.8µM*	1%	?	-26%	-25%	?
O=C(O)c1cccc(CSc2nnc(COc3ccccc3)o2)c1	·	?	i	-24%	-4%	3%
Oc1ccc(Cl)cc1C1C=C(c2ccc3c(c2)OCO3)NC(c2cc(Br)ccc2F)N1 (stereo not given)	-20%	7.9µM*	·	·	14µM*	1%
CCOC(=O)C1=C(CC)Nc2ccccc2N=C1NC(=O)c1cc(C)on1	23%	0%	i	5%	-24%	?
CCOc1ccc(N(CC)S(=O)(=O)c2cc(Br)cc3c2N(C(C)=O)C(C)C3)cc1 (stereo not given)	?	10µM*	i	-9%	-55%	-9%
CCOC(=O)C1=C(c2ccccc2)NC(SCC(=O)Nc2cccc(C)c2)=C(C#N)C1c1ccco1 (stereo not given)	?	-19%	i	-21%	-33%	13µM*
Cc1cccc(-c2nc3scc(CCNS(=O)(=O)c4ccc5c(c4)OCCO5)n3n2)c1	·	?	·	·	-7%	-8%
C=CC[C@@H](CC(=O)N(CCO)Cc1ccccc1)C(=O)N[C@@H](COC(=O)[C@@H](CC=C)Cc1ccc(F)cc1)Cc1c[nH]c2ccccc12	?	?	?	-9%	-18%	?
COc1cccc(-n2cc(C(=O)NCCc3ccc(C)cc3)c3ccccc3c2=O)c1	-4%	-29%	·	·	-24%	-4%
Cc1ccc(F)cc1-c1cc(C(=O)NCc2cc(C(F)(F)F)cc(C(F)(F)F)c2)[nH]n1	·	-15%	?	?	-35%	·
COc1ccc(CCNC(=O)CSc2cc(=O)n(C)c3ccccc23)cc1OC	-28%	25%	i	-9%	-1%	8%
Cc1ccc(CSc2nccc(-c3c(C)nc4ccccn34)n2)cc1	8.2µM*	11%	?	·	1%	-20%
O=C(OCc1c(-c2ccccc2)ncc2ccccc12)c1cccs1	16µM*	?	i	-39%	-16%	?
COc1ccc2cc3cc(C(=O)NCc4ccccn4)oc3nc2c1	-23%	-3%	i	7%	-1%	1%
CCc1sc(C(=O)N(CCOC)c2c(N)n(Cc3ccccc3)c(=O)[nH]c2=O)cc1C	·	6%	i	·	2%	·
Cc1cc(O)c(C(=O)/C=C/c2ccc(Cl)cc2)c(=O)o1	1%	-4%	·	-10%	-30%	0%
COc1ccc(CN2CCCC(CNC(=O)c3ccc(F)cc3)C2)c(C)c1C (stereo not given)	-1%	-12%	i	·	7.9µM*	21%
Cn1cc(-c2coc3c(C(=O)NCc4cccs4)cccc23)cn1	·	-9%	i	-2%	-24%	·
Cc1ccc(CCNC(=O)C2CCN(S(=O)(=O)c3ccc4c(c3)NC(=O)C(C)S4)CC2)cc1 (stereo not given)	16µM*	?	?	?	-15%	-25%
Nc1c(C(=O)OCC(=O)Nc2cccc([N+](=O)[O-])c2)[nH]c(=O)[nH]c1=O	-1%	11%	i	-3%	2%	0%
